Results as given in ChEMBL document CHEMBL1157539, “Thousands of chemical starting points for antimalarial lead identification” (Nature, 2010).

test system: Plasmodium falciparum; experiment: GSK_TCMDC: Inhibition of Plasmodium falciparum 3D7 in whole red blood cells, using parasite LDH activity as an index of growth. Test compounds present at 2uM; format: functional

Row | Structure (SMILES) | Inhibition
1 | CNC(=O)c1ccccc1Nc1nc(Nc2cccc(CS(C)(=O)=O)c2)ncc1C.O=CO | 97%
2 | C=Cc1sc(CNCCCNc2cc(=O)c3ccccc3[nH]2)c(C)c1Br | 94%
3 | Br.CCCC1N=C(N)N=C(N)N1c1ccc(OC)cc1 (centres undefined) | 96%
4 | CCNc1cc(C(=O)N[C@@H](Cc2ccccc2)[C@H](O)CNC2(CCC(C)C)CC2)cc(N2CCCCS2(=O)=O)c1.Cl | 90%
5 | COc1ccc2nccc(N3CCCN(CCNCc4ccc5c(n4)NC(=O)CS5)CC3)c2n1.Cl | 100%
6 | O=c1cc(NCCC2CC=CCN2Cc2ccc(Cl)c(Cl)c2)[nH]c2ccccc12 (centres undefined) | 94%
7 | O=C(CC(=O)C(F)(F)F)c1ccccc1[N+](=O)[O-] | 97%
8 | CCOc1ccc2c(=NN=Cc3cccc(Cl)c3)cc(C)[nH]c2c1 | 93%
9 | COc1ccc(Nc2nccc(N3CCC(NC(=O)c4cccc(NC(C)=O)c4)C3)n2)cc1 (centres undefined) | 92%
10 | Cc1cc(Cl)c(Cl)cc1NC(=O)Nc1cccc(C(F)(F)F)c1 | 93%
11 | Cc1cccc2c(/C=C/C(=O)NC3CCC(CCN4CCc5ccc(C#N)cc5CC4)CC3)c[nH]c12.Cl (centres undefined) | 91%
12 | CCCC(N)C(=O)NC1CCN(c2c(F)c(N)c3c(=O)c(C(=O)O)cn4c3c2Oc2ccccc2-4)C1.Cl (centres undefined) | 98%
13 | CC(C)CN(c1nc(C(=O)NNC(=O)[C@H](CC2CC2)NC(=O)c2cc3cc(OCCN4CCCCC4)ccc3o2)cs1)C1CC1 | 97%
14 | CCc1ccc(OCc2ccccc2C(=O)Nc2ccc3nc(C)cc(N)c3c2)cc1.Cl | 99%
